# Test results published in PubChem BioAssay AID485270 (The Scripps Research Institute Molecular Screening Center, 2010).
# Among all 330,000 compounds or so, about 5,800 (1.8%) were called active. What follows is part of a selection rich in actives, with near analogues and random picks from the rest. Values without a mark were called inactive. No stated cut-off is given here; in the data, active means inhibition mostly above about 38% (no sharp cut-off); inactive means mostly below about 40%.
# Biological target: Orexin/Hypocretin receptor type 1 (Homo sapiens) (UniProt O43613)
# Experiment: antagonists of human orexin 1 receptor (OX1R) (AID 485270);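 further: 0% = agonist challenge alone and 100% = reference antagonist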
# Settings: OX1R-expressing cells, FRET antagonist read-out; at 6.6 µM; hits give high values
# Sequence of Orexin/Hypocretin receptor type 1 (Homo sapiens) (O43613 whole entry, looked up): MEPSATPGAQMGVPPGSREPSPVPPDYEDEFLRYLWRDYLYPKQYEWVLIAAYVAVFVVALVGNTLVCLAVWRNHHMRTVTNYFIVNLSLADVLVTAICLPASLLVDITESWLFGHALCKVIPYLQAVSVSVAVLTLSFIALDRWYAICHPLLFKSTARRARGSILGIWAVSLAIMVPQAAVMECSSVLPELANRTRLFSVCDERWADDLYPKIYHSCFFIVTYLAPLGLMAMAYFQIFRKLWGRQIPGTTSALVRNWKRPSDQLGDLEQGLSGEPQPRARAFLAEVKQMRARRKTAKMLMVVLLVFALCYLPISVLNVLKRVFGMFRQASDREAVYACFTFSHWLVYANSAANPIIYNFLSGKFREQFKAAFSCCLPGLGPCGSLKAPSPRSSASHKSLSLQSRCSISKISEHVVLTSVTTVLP
row,SMILES,inhibition
1,Cc1ccc(NC(=S)N2CCCC(c3ccccc3)=N2)cc1,14.4%
2,Cc1cc(NC(=O)CSc2nnnn2-c2ccc(F)cc2)no1,10.1%
3,Cc1cnc(NC(=O)c2ccccn2)s1,14.3%
4,CCOc1ccccc1Nc1nnc(SCC(=O)NCC2CCCO2)s1 (centres undefined),6.79%
5,CN(c1ccccc1)S(=O)(=O)c1cccc(NC(=O)Cc2c(F)cccc2Cl)c1,26.3%
6,CN1C(=O)/C(=N/OC(=O)c2ccccc2Br)c2ccccc21,14%
7,O=C(NCCNc1ccccc1[N+](=O)[O-])c1ccccc1F,9.6%
8,Cc1ccc(S(=O)(=O)N(C)C)cc1NC(=O)C(C)OC(=O)c1ccc2ccccc2n1 (centres undefined),7.22%
9,CCOc1cc(NC(=S)NCCCOC)c(OCC)cc1NC(=O)c1ccco1,11.1%
10,Cn1c(N)c(C(=O)COC(=O)c2cnc(Cl)c(Cl)c2)c(=O)n(C)c1=O,6.46%
11,Cc1cccn2c(=O)c3cc(C#N)c(=NC(=O)c4cccnc4)n(CC4CCCO4)c3nc12 (centres undefined),123% (active)
12,Cc1ccc(CNC(=O)COC(=O)C2CCC2)cc1,8.9%
13,O=C1CN(C(=O)COC(=O)/C=C/c2ccc(F)cc2)c2ccccc2N1,6.47%
14,CCn1ccnc1CN(C)C(=O)c1cc(COc2ccc(Cl)cc2OC)on1,16.5%
15,Cc1cccc(NC(=O)C2CCCN2S(=O)(=O)c2ccc(F)cc2)c1C (centres undefined),50% (active)
16,Cc1cc(C)nc(N/N=C/c2ccc([N+](=O)[O-])o2)n1,60.5% (active)
17,COc1cc(NC(=O)Nc2ccc(C)cc2)cc([N+](=O)[O-])c1,45.8% (active)
18,CSc1nsc(NC(=O)Nc2ccccc2)n1,19.6%
19,CCCCCCSc1ccc([C@@H]2[C@H]3C(=O)N(CC)C(=O)[C@H]3[C@]3(C(=O)OC)CCCCN23)cc1,3.69%
20,O=[N+]([O-])c1ccc(N=Cc2c(O)ccc3ccccc23)cc1,26.6%
21,Cc1ccc2c(c1)C(c1ccccc1)N(C(=O)c1ccc(S(=O)(=O)N3CCOCC3)cc1)CC(=O)N2 (centres undefined),7.06%
22,Cc1cccc(NC(=O)c2sc3nc(N4CCOCC4)c4c(c3c2N)CCCC4)c1,4.35%
23,O=[N+]([O-])c1ccccc1Nc1ccc(O)cc1,50.7%

row,SMILES,inhibition
1,CN(C)/N=C/c1cc(Cl)cc([N+](=O)[O-])c1O,46.4%
2,CSc1ccc(/C=N\NC(=O)CC(=O)NC(C)C)cc1,9.93%
3,Cc1ccc(S(=O)(=O)N2[C@@H](c3ccc(Br)cc3)C(C(=O)O)=C[C@H]2CC2CCCC2)cc1,31.2%
4,C=CCC[C@H](Cc1ccc(F)cc1)C(=O)OC[C@H](C)NC(=O)[C@H](CC=C)CC(=O)N(CCO)Cc1ccccc1,17.6%
5,CC1CCN(S(=O)(=O)c2ccc(NC(=O)C3CC(=O)N(c4ccccc4)C3)cc2)CC1 (centres undefined),25.5%
6,COc1cc(C2CC(=O)Oc3cc(OC)c(OC)c(OC)c32)cc(OC)c1OC (centres undefined),5.32%
7,Cn1nnnc1SCC(=O)Nc1cccc(S(=O)(=O)N2CCCCC2)c1,12%
8,COc1ccc(NS(=O)(=O)c2ccc(C(=O)Nc3c(C)n(C)n(-c4ccccc4)c3=O)cc2)cc1,8.89%
9,Cc1cccc(N(CC(=O)N=Nc2c(O)[nH]c3ccccc23)S(C)(=O)=O)c1C,5.48%
10,Cc1ccccc1S(=O)(=O)N1[C@@H](c2cccc(Cl)c2)C(C(=O)O)=CC[C@H]1c1ccc(Cl)cc1,90.2% (active)
11,CN1CCN(/N=C/c2ccc(C#N)cc2)CC1,37.9%
12,COC(=O)c1ccc(NC(=O)c2ccccc2NS(=O)(=O)c2ccccc2)cc1,27%
13,CC(C)(C)NCC(O)COc1cccc2[nH]c(=O)[nH]c12 (centres undefined),8.82%
14,COCCn1c(C)cc(C(=O)CSc2nc3ccccc3c(=O)n2C(C)COC)c1C (centres undefined),9.56%
15,CC(C#N)OC(=O)c1cccnc1SCC(=O)Nc1ccc2c(c1)OCO2 (centres undefined),8.21%
16,Cc1ccnc(SCC(=O)Nc2cccc(S(=O)(=O)N3CCOCC3)c2)n1,5.6%
17,Cc1noc(C)c1NC(=O)Nc1cccc2c1O[C@H](CN(C)S(=O)(=O)c1c(C)noc1C)[C@@H](C)CN([C@H](C)CO)C2=O,-0.11%
18,O=C(CC1SCCNC1=O)Nc1ccc(Cl)c(Cl)c1 (centres undefined),10.1%
19,COc1ccc(C2=Nn3c(nnc3-c3ccccc3OC)SC2)cc1OC1CCCC1,11.2%
20,Cc1cc(C)c(C#N)c(SCc2[nH]nc3c2C(c2ccccc2)C(C#N)=C(N)O3)n1 (centres undefined),60.2% (active)
21,COc1ccc(Br)cc1CN(C)CC(=O)Nc1cc([N+](=O)[O-])ccc1OC,12.8%
22,Cc1ccc2c(c1)NC(=O)[C@@]1(C)[C@@H](c3ccccc3)[C@H]3COc4ccc(Cl)cc4[C@@H]3N1C2=O,27.8%
23,Cc1ccc2c(c1)c1ncn(Cc3ccc(F)cc3)c(=O)c1n2C,8.56%

row,SMILES,inhibition
1,Cc1nn(C)cc1/C=N/NC(=O)c1sc2ccccc2c1Cl,72.5% (active)
2,O=C(N/N=C/c1ccc([N+](=O)[O-])o1)c1cccc(S(=O)(=O)N2CCOCC2)c1,44.6% (active)
3,Cc1ccc(-c2noc(CSc3nnnn3-c3ccccc3)n2)cc1,5.93%
4,O=C(COC(=O)c1cc(S(=O)(=O)N2CCOCC2)ccc1F)NC1CC1,8.42%
5,O=C(COC(=O)c1n[nH]c2ccccc12)Nc1ccccc1Br,19.4%
6,CC(C)(C)n1cnnc1Sc1ccc([N+](=O)[O-])cn1,36.8%
7,CC1CCCCC1NC(=O)C1CCCN1S(=O)(=O)c1cccc2nsnc12 (centres undefined),73.9% (active)
8,Cc1ccc2c(c1)C1C[N+](C)(CC(=O)c3ccccc3)CCC1N2C(=O)c1ccccc1Cl (centres undefined),7.24%
9,CSc1ccc(/C=N/NC(=O)c2cccc(Cl)c2)cc1,44.4% (active)
10,CCN(C[C@H]1N[C@@](CC)(C(=O)OC)[C@H]2C(=O)N(Cc3ccccc3)C(=O)[C@@H]12)S(=O)(=O)c1ccc(C(F)(F)F)cc1,5.19%
11,CCCCN(CC)C(=S)Nc1ccc2nc3n(c(=O)c2c1)CCCCC3,5.73%
12,O=C(Nc1cccc(S(=O)(=O)N2CCCC2)c1)c1cncc(Br)c1,-1.91%
13,CC(=O)N1CCCc2cc(S(=O)(=O)N3CCCC(C(=O)NCc4ccc(Cl)cc4)C3)ccc21 (centres undefined),10.5%
14,CCCOc1ccc(/C(O)=C2/C(=O)C(=O)N(CCN(C)C)C2c2ccc(OC)c(OC)c2)cc1 (centres undefined),31.1%
15,O=C(N[C@H]1C/C=C\C(c2ccc(F)cc2)N(Cc2ccccc2)C(=O)C1)OCC1c2ccccc2-c2ccccc21 (some centres undefined),14.6%
16,O=C(CN1C(=O)NC(Cc2ccccc2)(Cc2ccccc2)C1=O)NCC1CCCCC1,42.4% (active)
17,Cc1ccnc(Nc2nc3ccccc3s2)n1,55.2% (active)
18,COc1ccc2ccccc2c1/C=N/NC(=O)c1cc(C)[nH]n1,39.3%
19,Cc1cc(-c2ccc(C)c(S(=O)(=O)NC(C)Cc3ccco3)c2)on1 (centres undefined),46% (active)
20,O=C(CCN1C(=O)c2ccccc2C1=O)Nc1ccncc1,21.2%
21,Cc1cc(=O)oc(C)c1C(=O)NCCN(C)Cc1ccccc1,98.2% (active)
22,COc1ccc(N(C)C(=O)C2CCN(S(=O)(=O)c3cccc4nsnc34)CC2)cc1,14.4%
23,CCCNC(=O)C1CC(=O)N(c2ccc(OCC(=O)Nc3cccc(C)c3C)cc2)C1 (centres undefined),7.42%

row,SMILES,inhibition
1,Cc1ccsc1C(=O)NNC(=O)COc1ccc(Br)cc1,3.22%
2,CCOCCCNc1nc(-c2ccccc2)nc2ccccc12,13.2%
3,COc1cccc(CNS(=O)(=O)c2ccc3c(c2)CC(C)N3C(C)=O)c1 (centres undefined),19.3%
4,Cc1ccc(-c2noc(CSc3nnc(-c4ccncc4)n3-c3ccc(F)cc3)n2)cc1,13.8%
5,N#C/C(=C1/CCCN1)c1ccccn1,5.71%
6,Cc1cc(C(=O)Cn2cnc3cc([N+](=O)[O-])ccc3c2=O)c(C)n1CC1CCCO1 (centres undefined),53.2%
7,O=C(Nc1ccc(Cl)c(Cl)c1)N1CC=C(c2ccccc2)CC1,56.1% (active)
8,Cc1cc2nc3c(=O)n(Cc4ccccc4)c(=O)[nH]c3nc2cc1N,14.8%
9,O=C(CNC(=O)c1ccccc1)Oc1ccc([N+](=O)[O-])cc1,19.6%
10,CS(=O)(=O)n1nc(-c2ccco2)nc1N,-7.64%
11,COc1ccc(C)cc1-n1nnnc1SCc1nc2ccccc2c(=O)[nH]1,35.5%
12,O=C(Nc1cc(S(=O)(=O)N2CCCCC2)ccc1Cl)C1COc2ccccc2O1 (centres undefined),2.12%
13,CCOc1ccc(N2CC(C(=O)NCc3ccccn3)CC2=O)cc1 (centres undefined),13.1%
14,Cc1csc2nc(COC(=O)c3cccc(N(C)C)c3)cc(=O)n12,13.4%
15,Cc1noc(C)c1NC(=O)Nc1ccc2c(c1)C(=O)N([C@H](C)CO)C[C@H](C)[C@@H](CN(C)C(=O)Nc1ccccc1)O2,-3.75%
16,Cc1ccc(Nc2nc(CSc3nnnn3-c3ccccc3)cc(=O)[nH]2)cc1,81.8% (active)
17,CCOC(=O)C1C(c2ccc(Cl)cc2)NC(=S)NC1(O)C(F)(F)F (centres undefined),2.06%
18,O=C(CC(O)(C(F)(F)F)C(F)(F)F)Nc1ccc(Cl)c(Cl)c1,68.7% (active)
19,Nc1ccc2nc3c(=O)[nH]c(=S)[nH]c3nc2c1,93.8% (active)
20,Cc1c(Cl)cnc(NC(=O)COC(=O)C2CCCC2)c1Cl,2.82%
